Hit rate of the full screen: of about 330,000 compounds, about 4,900 (1.5%) were called active.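 How the source made its calls: active means inhibition above the mean inhibition across the screen plus 3 SD (cut at about 25% in these data); inactive means the rest.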 What follows is part of a selection rich in actives, with near analogues and random picks from the rest.
Each compound was assayed against Platelet-activating factor acetylhydrolase (Homo sapiens) (UniProt Q13093) (assay: inhibition of plasma PAF acetylhydrolase – biochemical, fluorescence polarization, human, primary screen (AID 463082;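 further: inhibitors block binding of the rhodamine activity-based probe so polarization drops; 0% = enzyme with DMSO and 100% = wells lacking pPAFAH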)). Details: recombinant pPAFAH, FP-rhodamine probe fluorescence polarization; at 3.39 µM; hits give high values.
Chain of Platelet-activating factor acetylhydrolase (Homo sapiens) (Q13093 whole entry, looked up): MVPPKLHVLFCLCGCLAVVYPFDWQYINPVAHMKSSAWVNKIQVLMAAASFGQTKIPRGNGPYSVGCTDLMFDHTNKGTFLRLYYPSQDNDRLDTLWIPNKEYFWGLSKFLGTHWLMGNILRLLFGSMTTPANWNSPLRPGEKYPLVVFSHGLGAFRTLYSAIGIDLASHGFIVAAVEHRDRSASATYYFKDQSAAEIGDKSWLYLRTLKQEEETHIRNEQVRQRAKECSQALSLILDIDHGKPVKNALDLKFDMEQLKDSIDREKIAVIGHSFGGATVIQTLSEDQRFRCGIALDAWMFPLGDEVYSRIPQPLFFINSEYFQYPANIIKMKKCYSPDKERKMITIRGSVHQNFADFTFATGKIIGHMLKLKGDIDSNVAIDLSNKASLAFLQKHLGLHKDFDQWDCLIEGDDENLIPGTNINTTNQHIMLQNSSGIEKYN

Compound | inhibition
Cc1ccsc1C(=O)OCC(=O)Nc1cccc(F)c1 | 31.5% (active)
O=C(CCCN1C(=O)/C(=C/c2cccs2)SC1=S)Nc1ccc(O)cc1 | 1.25% (inactive)
O=C(CCCN1C(=O)/C(=C\c2ccco2)SC1=S)Nc1cccc2ccccc12 | 27.9% (active)
O=C(Oc1cccc(C(=S)N2CCOCC2)c1)c1cccc(Cl)c1 | 7.68% (inactive)
Cc1ccccc1C(=O)Nc1cccc(-c2nnc(SCC(=O)O)n2C)c1 | -1.6% (inactive)
Cc1nn(C(C)C(=O)N2CCOCC2)c(=O)c2nn(-c3ccccc3)c(C)c12 (stereo not drawn) | -0.47% (inactive)
CCOC(=O)C1CCN(Cc2coc3ccc(Cl)cc3c2=O)CC1 | -3.13% (inactive)
CCOC(=O)CSc1nnc(CNC(=O)c2cccs2)n1-c1cc(OC)ccc1OC | 4.54% (inactive)
COc1cc(NS(=O)(=O)c2ccc(NC(C)=O)cc2)cc(OC)c1 | 2.89% (inactive)
CCCCNC(=O)C(C)N(CCN(C)C)C(=O)CCCN1C(=O)NC(c2ccc(Cl)cc2)C(C(=O)OCc2ccccc2)=C1C (stereo not drawn) | 8.55% (inactive)
COc1ccccc1N(CC(=O)Nc1ccc(C)cc1Cl)S(=O)(=O)c1cccs1 | 6.13% (inactive)
Cc1ccc(-c2nn(-c3ccccc3)cc2/C=C/C(=O)Nc2cccc(S(N)(=O)=O)c2)cc1 | -54.5% (inactive)
CCN(C(=O)c1cc([N+](=O)[O-])ccc1NCc1cccnc1)c1ccccc1 | -0.13% (inactive)
OCCCC1CCCCN1Cc1nc(Cc2ccccc2Cl)no1 (stereo not drawn) | -2.08% (inactive)
COC(=O)c1ccc(C(NC(=O)OCc2ccccc2)/C(F)=C/[C@@H](C)C(=O)O)cc1 (stereo partly drawn) | 6.41% (inactive)
Cc1ccccc1Cn1nc(C)c(NC(=O)C(F)(F)F)c1C | -5.3% (inactive)
CC(=O)c1ccc(S(=O)(=O)NCCC(=O)N2CCN(c3ccccn3)CC2)cc1 | -1.99% (inactive)
N#CC(Cc1cc2ccccc2n1S(=O)(=O)c1ccccc1)OCc1ccccc1 (stereo not drawn) | 3.57% (inactive)
O=C(c1n[nH]c2c1CCC2)N1CCCC(Nc2cccc(F)c2)C1 (stereo not drawn) | -0.4% (inactive)
Cc1ccc(C(=O)NC23CC4CC(CC(C4)C2)C3)c(Cl)c1 | 5.48% (inactive)
Cc1cc(SCc2c(F)cccc2Cl)nc(=O)[nH]1 | 1.8% (inactive)
CCN(CC)S(=O)(=O)c1ccc(N2CCOCC2)c(NC(=O)C(C)Oc2ccc(F)cc2)c1 (stereo not drawn) | 10.3% (inactive)
O=C(NC1CCCC1)c1cc(-c2ccccc2)on1 | 8.25% (inactive)
O=C(NCc1ccccn1)c1ccc2nc(-c3ccco3)c(-c3ccco3)nc2c1 | 65.8% (active)

Compound | inhibition
O=C(CCCN1C(=O)/C(=C/c2ccco2)SC1=S)Nc1ccccc1 | 25.9% (active)
CS/C(=C\C(=O)c1ccco1)Nc1ccccc1Cl | 3.63% (inactive)
COC(=O)c1c(NC(C)=O)sc(C(=O)Nc2ccccc2OC)c1C | -5.75% (inactive)
CCn1c(SCC(=O)N/N=C/c2ccccc2OCC(=O)O)nnc1-c1ccc(C(C)(C)C)cc1 | 11.4% (inactive)
COc1ccc(NCc2nnc(SCc3ccccc3)n2-c2ccc(OC)cc2)cc1 | 2.01% (inactive)
Cc1cc(S(=O)(=O)Nc2ccc(C(=O)NCC(c3ccco3)N3CCCC3)cc2)ccc1F (stereo not drawn) | -0.43% (inactive)
O=C(COC(=O)Cc1ccc(Br)cc1)Nc1ccc(N2CCOCC2)cc1 | 6.93% (inactive)
COc1ccc(C(=O)NC(=S)Nc2ccccc2N2CCN(S(C)(=O)=O)CC2)cc1OC | 51.7% (active)
Cc1cc(C)c(C(=O)CSc2nc(C)cc(=O)[nH]2)c(C)c1 | 8.8% (inactive)
CCc1ccc(CN(C)C(=O)CCc2nnc(-c3ccc(-c4ccccc4)cc3)o2)nc1 | 61.6% (active)
CC(Oc1ccc(Br)cc1)C(=O)NCC(c1ccco1)N1CCCCC1 (stereo not drawn) | 1.84% (inactive)
COC(=O)c1cccc(N(C(=O)c2ccco2)C(C(=O)NC2CCCC2)c2ccco2)c1 (stereo not drawn) | -7.26% (inactive)
COc1cccc(CNC(C)C(=O)Nc2ccc(S(=O)(=O)N3CCCC3)cc2)c1 (stereo not drawn) | -5.3% (inactive)
CCOC(=O)c1c(-c2ccccc2)oc2ccc(OCC(=O)NN)cc12 | 3.22% (inactive)
Cc1ccc(C(=O)Nc2ccc3c(c2)OCO3)cc1S(=O)(=O)N1CCCCC1 | 14.5% (inactive)
CN=C1S/C(=C\c2c(OC)cc(OC)cc2OC)C(=O)N1C | -0.42% (inactive)
CCOC(=O)c1c(C)oc2ccc(OCC(=O)N(CC)CC)cc12 | -9.45% (inactive)
O=C(Nc1ccc(C(F)(F)F)cc1)c1cccc(-n2cnnn2)c1 | -6.56% (inactive)
Cc1cc(NC(=O)CSC2=NS(=O)(=O)c3cc(Cl)ccc3N2)no1 | -4.37% (inactive)
Cc1cc(-c2csc(N)n2)c(C)n1Cc1ccccc1 | 12.4% (inactive)
CC/C(O)=C1\C(=O)CC(C)(C)CC1=NCCc1nc2ccccc2[nH]1 | -2.43% (inactive)
O=C1CSc2ccc(C(=O)NCc3ccccn3)cc2N1 | 0.84% (inactive)
O=C(Nc1nnc(SCc2ccccc2Cl)s1)c1cccc([N+](=O)[O-])c1 | 22.8% (inactive)
O=C(COC(=O)CNS(=O)(=O)c1ccc(F)c(F)c1F)NC1CCCC1 | 29.2% (active)

Compound | inhibition
CN(CC(=O)Nc1ccc(OC(F)(F)F)cc1)C(=O)C1CCC1 | 2.02% (inactive)
O=C(N=C1SC2CS(=O)(=O)CC2N1c1ccccc1)c1ccccc1 (stereo not drawn) | -2.21% (inactive)
CC1(OC(=O)C2CCCC2)C(=O)C=C2C=C(c3ccc(C#N)cc3)OC=C2C1=O (stereo not drawn) | 52.5% (active)
CC(=O)Nc1ccc(OCCC[n+]2cccc(C(=O)[O-])c2)cc1 | -0.37% (inactive)
C=CCn1cnc2scc(-c3ccccc3)c2c1=O | 0.46% (inactive)
O=C(COC(=O)c1ccc(F)cc1)Nc1ccc2c(c1)OCO2 | 9.5% (inactive)
O=C1Cc2cc(S(=O)(=O)Nc3cccc(F)c3)ccc2N1 | 24.4% (inactive)
CCc1nc2sc(C(=O)O)c(N)c2c2c1CCCC2 | 1.17% (inactive)
Cc1ccc(-n2c(C)cc(/C=C(\C#N)C(=O)NCC3CCCO3)c2C)cc1 (stereo not drawn) | 68.5% (active)
COc1ccccc1NC(=O)CCN1CCN(c2ccc(Cl)cc2)CC1 | 6.99% (inactive)
CNC(=S)N/N=C/c1cn(Cc2ccc(C)cc2)c2ccccc12 | 18.1% (inactive)
CCOc1ccccc1NC(=O)CCc1nnc2ccc(NCc3ccco3)nn12 | 6.27% (inactive)
O=[N+]([O-])c1cc(Cl)cc(/C=N/NC(=S)Nc2cc(S(=O)(=O)N3CCOCC3)ccc2Cl)c1O | 36.5% (active)
CCOc1ccc(N(C)S(=O)(=O)c2cnc[nH]2)cc1 | 4.67% (inactive)
CCN1CCN(C(=O)CCN2C(=O)c3ccccc3C2=O)CC1 | -1.23% (inactive)
COc1ccc(-n2nnnc2-c2nc3ccccc3s2)cc1 | -4.42% (inactive)
O=C(COc1ccc(/C=N/NS(=O)(=O)c2ccccc2)cc1)NCCc1ccccc1 | 4.79% (inactive)
O=C1C=C(c2cccc(Cl)c2O)C[C@@H](c2ccc(F)cc2)C1 | 4.07% (inactive)
O=[N+]([O-])c1cc(S(=O)(=O)CCCN2CCOCC2)ccc1F | 0.16% (inactive)
CCC(=O)Nc1sc(C(=O)Nc2ccccc2)c(C)c1C(=O)OC | 50.5% (active)
C=CCn1c(=S)[nH]c2nc3c(cc2c1=O)COC(C)(C)C3 | -1.93% (inactive)
Oc1cccc(/C=N/Nc2ccc(Cl)nn2)c1O | 54.6% (active)
Cc1cc(NC(=O)CSc2nnc(-c3ccco3)n2N)no1 | 1.38% (inactive)
CCc1cccc(C)c1NS(=O)(=O)c1c(C)nc2sccn2c1=O | 1.67% (inactive)

Compound | inhibition
O=S(=O)(Oc1ccccc1C(=S)N1CCOCC1)c1ccc(Cl)cc1 | 4.58% (inactive)
CCCn1c(SCC(=O)c2ccc3c(c2)OCCO3)nnc1C(C)C | 3.84% (inactive)
CC(C)c1ccc(-c2noc(C3CCCN(S(C)(=O)=O)C3)n2)cc1 (stereo not drawn) | 26.1% (active)
COc1ccccc1NC(=O)CCSc1nnc(-c2ccc(O)cc2)o1 | -1.64% (inactive)
COc1cccc(CNC(=O)C2CCCN(S(=O)(=O)N3CC(C)CC(C)C3)C2)c1 (stereo not drawn) | 2.82% (inactive)
COC(=O)c1ccc(C(NC(=O)OCc2ccccc2)/C(C)=C/[C@@H](C)C(=O)NCc2ccc(OC)c(OC)c2)cc1 (stereo partly drawn) | 40.4% (active)
O=S(=O)(N/N=C\c1cccn1-c1ccccc1)c1ccc2ccccc2c1 | 25% (active)
CCN(Cc1ccccc1)C(=O)CSc1nc(C)cc2c1C(=O)OC2 | 7% (inactive)
C=C(C)COc1ccc(-c2n[nH]c(C)c2-c2ccccc2)c(O)c1 | 13.4% (inactive)
NS(=O)(=O)c1cccc(NC(=O)CSc2nc3ccccc3n2-c2ccccc2)c1 | 33.2% (active)
O=C(COC(=O)Cc1ccc(Br)cc1)Nc1c(F)c(F)c(F)c(F)c1F | 32.9% (active)
CCCN1CC=C2C(C#N)=C(N)C(C#N)(C#N)C(c3cc(OC)ccc3OC)C2C1 (stereo not drawn) | 0.59% (inactive)
COc1ccc(C(=O)/C=C/c2cccnc2)c(OC)c1 | -1.82% (inactive)
COCCN1C(=O)C(=O)/C(=C(/O)c2ccc(S(=O)(=O)N3CCOCC3)cc2)C1c1ccc(OC)c(OC)c1 (stereo not drawn) | 0.25% (inactive)
O=C(OCC1O[C@@H](OC(=O)c2cc(O)c(O)c(O)c2)[C@@H](OC(=O)c2cc(O)c(O)c(O)c2)[C@@H](OC(=O)c2cc(O)c(O)c(O)c2)[C@@H]1OC(=O)c1cc(O)c(O)c(O)c1)c1cc(O)c(O)c(O)c1 (stereo partly drawn) | 73% (active)
CC(=O)N1CCN(c2ccc(NCc3ccc(C(C)C)cc3)cc2)CC1 | 30.8% (active)
COc1ccc(NC(=O)C(NC(C)=O)C(=O)NCc2ccccc2Cl)cc1 (stereo not drawn) | -2.3% (inactive)
Cc1cc(=O)oc2c(C)c(OCC(=O)NCCc3ccc(S(N)(=O)=O)cc3)ccc12 | 1.13% (inactive)
O=S(=O)(c1ccc(Cl)cc1)c1nc(-c2ccco2)oc1N1CCCCC1 | -3.3% (inactive)
CCC(=O)NC(=Nc1nc2ccccc2s1)NC(=O)CC | 1.11% (inactive)
Oc1c(Cl)cc(Cl)c(Cl)c1Cc1c(O)c(Cl)cc(Cl)c1Cl | 68.2% (active)

Source: PubChem BioAssay AID463082 (The Scripps Research Institute Molecular Screening Center, 2010)
